Inconclusive results are not listed. A call without a number means that no potency is given here. Values without a mark were called inactive. Active and inactive are the calls of the source. Calls come from the whole dose curve; as a rule, active = well fitted inhibition curve with a large enough effect; inconclusive = small, poorly fitted or top-dose-only effect; inactive = no such curve, though single readings can be large or run the other way.

The text below walks through data of PubChem BioAssay (NCATS).
Potency is the fitted concentration of half-maximal effect.

The test system of the test is Zika virus NS2B-NS3 protease (linked construct). Kind of test: Primary screen NINDS Rhodamine qHTS for Zika virus inhibitors (AID 1347160). Note: nearly all actives have a fitted effect of over 55% in size. The settings on record: purified NS2B-NS3 protease, Rhodamine110 substrate fluorescence; series mostly up to 57.1 µM. The method, boiled down:
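Each compound, titrated, sat 15 min with 25 nM linked protease before 1.5 microM Rhodamine110 substrate went in. Fluorescence gain over the next 15 min, in pH 8.0 Tris with Tween 20, gave Hill-fitted curves.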
On the technique in general: Quantitative high-throughput screening tests each substance at several concentrations.
On to `CCCCc1c(-c2ccc(OC)cc2)[nH]c2nccnc12`, for which the Potency entry is “inactive”.

Turning to `C=CC(=O)N1CCN(C(=O)CNc2cc(-c3ccccc3Cl)c(Cl)cc2OC)CC1`, the Potency result is “inactive”.

With `Cc1c(C(=O)NCc2cccnc2)nn(-c2ccc(Cl)cc2Cl)c1-c1ccc(Cl)cc1`, the Potency entry is “inactive”.

Turning to `O=C(c1c(F)ccc(NS(=O)(=O)N2CC[C@@H](F)C2)c1F)c1c[nH]c2ncc(-c3cnc(C4CC4)nc3)cc12`, the Potency entry is “inactive”.

Consider `CC(C)(C)OC(=O)c1ncn2c1C(C)(C)Nc1ccccc1-2`, for which the Potency entry was “inactive”.

For the compound `CCOc1ccc(CCNC(=O)c2cc3sc(Cl)cc3n2C)cc1OCC`, the Potency result is “inactive”.

As to `COc1ccccc1N1CCN(CC(C(=O)NC(C)(C)C)c2ccccc2)CC1` (centres undefined), the Potency entry is “inactive”.

`CN(C)CCN(Cc1ccc(-c2ccc(CNCCc3ccccc3)cc2)cc1)C(=O)CCC1CCCC1`: the Potency entry was “inactive”.

As to `COC(=O)c1sccc1S(=O)(=O)Nc1ccc(Nc2ccccc2)cc1OC`, the Potency result was “inactive”.

Turning to `CC(C)(N)c1ncc(-c2ccc(OC(F)(F)F)cc2)[nH]1`, the Potency result is “inactive”.

With `Cc1nc(C(=O)N2CCC[C@H]2Cc2nnc(-c3ccccc3)o2)c(-c2ccccc2F)s1`, the Potency entry is “inactive”.

Regarding `OC(CC1c2ccccc2-c2cncn21)C1CCCCC1` (centres undefined), the Potency entry was “inactive”.

As to `C=CC(=O)N1CC(N2CCN(C(=O)CNc3cc(C4CC4)c(Cl)cc3O)CC2)C1`, the Potency result was “inactive”.

Take `COc1cc2c(cc1NS(=O)(=O)c1ccc(Br)cc1C)n(C)c(=O)n2C`: the Potency entry is “inactive”.

With `CCn1c(-c2nonc2N)nc2c(C#CC(C)(C)O)ncc(OCC3CCCNC3)c21` (centres undefined), the Potency result is “inactive”.

For `CCc1cc(C(N)=O)ccc1-n1nc(C(C)C)c2c(-n3cnc(-c4cnn(C)c4)c3)ccnc21`, the Potency entry was “inactive”.

As to `N#Cc1ccc2ncnc(NCCc3ccccc3)c2c1`, the Potency entry was “inactive”.

Consider `O=S(=O)(NCc1cccc2ccccc12)c1cc(Cl)c(Oc2cccc(N3CCNCC3)c2)s1`, for which the Potency entry was “inactive”.

`O=S(=O)(N[C@H]1CCCC[C@@H]1N1CCOCC1)c1ccc(Cl)cc1`: the Potency entry is “inactive”.

`Cc1[nH]c(/C=C2\C(=O)Nc3ccc(F)cc32)c(C)c1C(=O)NCCN1CCCC1`: the Potency result is “inactive”.

On to `COc1cc(F)c(F)c(Nc2ccc(I)cc2F)c1NS(=O)(=O)C1(CC(O)CO)CC1` (centres undefined), for which the Potency result was “inactive”.

`Cc1cc(-c2ncc(-c3cccnc3)cc2/C=C/c2ccccc2)cnc1-c1cccnc1`: the Potency result is “inactive”.

`CC1(C)SCCN(S(=O)(=O)c2ccc(Oc3ccncc3)cc2)[C@H]1C(=O)NO`: the Potency result was “inactive”.

Consider `CC[C@H](C)/C=C(C)/C=C/C1=CC2=C(Cl)C(=O)[C@](C)(O)[C@H](OC(C)=O)[C@H]2CO1`, for which the Potency is 11.2 µM (active).

Turning to `CCC(C)C1NC(=O)C(Cc2ccccc2)NC(=O)C(CCCCCC(=O)C(O)CO)NC(=O)C2CCCCN2C1=O` (centres undefined), the Potency entry is “inactive”.

In the case of `Cc1cc2occ(CN(C)CCN(C)Cc3cn(-c4cccc(C(F)(F)F)c4)c4ccccc34)c(=O)c2cc1C`, the Potency result was “inactive”.

Regarding `N#CSc1cc(SC#N)c(N)nc1N`, the Potency result was “inactive”.

`COc1cc(N2CCC(N)CC2)ccc1Nc1ncc(Cl)c(-c2c[nH]c3ccccc23)n1`: the Potency entry is “inactive”.

For the compound `COc1ccc(C#Cc2ccc(C(=O)N3CCC[C@@H](O)C3)c(F)c2)cc1`, the Potency entry was “inactive”.

As to `CC1=CC2/C=C(\C)CCC(O)C/C=C/C(=O)OC23C(=O)NC(CC(C)C)C3C1C` (centres undefined), the Potency result was “inactive”.

Turning to `CNC1CN(c2ccc3c(=O)c(C(=O)O)cn(-c4nccs4)c3n2)CC1OC` (centres undefined), the activity change, negative = inhibition is 19.1% [at 10.7 µM].

For the compound `COc1cc(O)cc(OC2OC(CO)C(O)C(O)C2O)c1` (centres undefined), the Potency entry is “inactive”.

Take `COC1CC(=O)C23C(=O)NC(CC(C)C)C2C(C)C(C)=CC3/C=C(\C)CCCC1O` (centres undefined): the Potency entry is “inactive”.

In the case of `C=C1C(=O)O[C@@H]2[C@H]1CC(=O)[C@H](C)[C@@](O)(C(=O)/C=C/C)[C@H]2OC(=O)C(C)CC` (some centres undefined), the Potency entry was “inactive”.

As to `O=C1Nc2ccccc2-c2nc3ccccc3c(=O)n2-c2c(O)cccc21`, the Potency result was “inactive”.

Regarding `Fc1ccc2c(CCNCc3cccc(OCC(F)(F)C(F)F)c3)c[nH]c2c1`, the Potency entry was “inactive”.

With `COc1ccc(C#Cc2ccc(C(=O)N3CCC[C@@H](CO)C3)cc2)cc1`, the Potency entry was “inactive”.

For the compound `CNCCN1CCC(c2cc(CN(C)C(=O)c3cccc(Oc4ccccc4)c3)ccn2)CC1`, the Potency entry was “inactive”.

Turning to `CC(C)C[C@@H](C(=O)N[C@@H](Cc1ccc(OCc2ccccc2)cc1)C(=O)NC(C)(C)C)N(C)Cc1ccc(C(C)(C)C)cc1`, the Potency result is “inactive”.
